The target of test [1] is Nuclear receptor coactivator 1 (Homo sapiens) (UniProt Q15788). Nature of the test: NCOA1 GAL4-fusion reporter inhibition – cell-based, luminescence, quadruplicate, confirmation (AID 588820).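 Also: 0% = DMSO wells and 100% = gossypol 36 µM treated wells.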 The settings on record: HEK293 GAL4-SRC1 luciferase reporter, at 3.6 µM, active compounds read high. A general note: Reporter assays use an easily measured gene product as a stand-in for the process of interest.

Test [2] in a line: repression of VP16-driven luciferase reporter – cell-based, luminescence, high throughput, counter-screen for SRC1 inhibitor project (AID 588824; in the data active = inhibition above about 25%). The settings on record: cell-based VP16 transactivation luciferase luminescence; at 3.6 µM; active compounds read high.

56 molecules from PubChem BioAssay can be followed below.

SMILES strings stand for the structures. Values without a mark were called inactive. Activity calls are given as the source filed them.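 The calls were made as follows, unless noted: active = mean inhibition above 46.68%, the untreated control wells mean plus 3 SD; inactive = the rest.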

Sequence of Nuclear receptor coactivator 1 (Homo sapiens) (Q15788 whole entry, looked up, the tested form may be a part): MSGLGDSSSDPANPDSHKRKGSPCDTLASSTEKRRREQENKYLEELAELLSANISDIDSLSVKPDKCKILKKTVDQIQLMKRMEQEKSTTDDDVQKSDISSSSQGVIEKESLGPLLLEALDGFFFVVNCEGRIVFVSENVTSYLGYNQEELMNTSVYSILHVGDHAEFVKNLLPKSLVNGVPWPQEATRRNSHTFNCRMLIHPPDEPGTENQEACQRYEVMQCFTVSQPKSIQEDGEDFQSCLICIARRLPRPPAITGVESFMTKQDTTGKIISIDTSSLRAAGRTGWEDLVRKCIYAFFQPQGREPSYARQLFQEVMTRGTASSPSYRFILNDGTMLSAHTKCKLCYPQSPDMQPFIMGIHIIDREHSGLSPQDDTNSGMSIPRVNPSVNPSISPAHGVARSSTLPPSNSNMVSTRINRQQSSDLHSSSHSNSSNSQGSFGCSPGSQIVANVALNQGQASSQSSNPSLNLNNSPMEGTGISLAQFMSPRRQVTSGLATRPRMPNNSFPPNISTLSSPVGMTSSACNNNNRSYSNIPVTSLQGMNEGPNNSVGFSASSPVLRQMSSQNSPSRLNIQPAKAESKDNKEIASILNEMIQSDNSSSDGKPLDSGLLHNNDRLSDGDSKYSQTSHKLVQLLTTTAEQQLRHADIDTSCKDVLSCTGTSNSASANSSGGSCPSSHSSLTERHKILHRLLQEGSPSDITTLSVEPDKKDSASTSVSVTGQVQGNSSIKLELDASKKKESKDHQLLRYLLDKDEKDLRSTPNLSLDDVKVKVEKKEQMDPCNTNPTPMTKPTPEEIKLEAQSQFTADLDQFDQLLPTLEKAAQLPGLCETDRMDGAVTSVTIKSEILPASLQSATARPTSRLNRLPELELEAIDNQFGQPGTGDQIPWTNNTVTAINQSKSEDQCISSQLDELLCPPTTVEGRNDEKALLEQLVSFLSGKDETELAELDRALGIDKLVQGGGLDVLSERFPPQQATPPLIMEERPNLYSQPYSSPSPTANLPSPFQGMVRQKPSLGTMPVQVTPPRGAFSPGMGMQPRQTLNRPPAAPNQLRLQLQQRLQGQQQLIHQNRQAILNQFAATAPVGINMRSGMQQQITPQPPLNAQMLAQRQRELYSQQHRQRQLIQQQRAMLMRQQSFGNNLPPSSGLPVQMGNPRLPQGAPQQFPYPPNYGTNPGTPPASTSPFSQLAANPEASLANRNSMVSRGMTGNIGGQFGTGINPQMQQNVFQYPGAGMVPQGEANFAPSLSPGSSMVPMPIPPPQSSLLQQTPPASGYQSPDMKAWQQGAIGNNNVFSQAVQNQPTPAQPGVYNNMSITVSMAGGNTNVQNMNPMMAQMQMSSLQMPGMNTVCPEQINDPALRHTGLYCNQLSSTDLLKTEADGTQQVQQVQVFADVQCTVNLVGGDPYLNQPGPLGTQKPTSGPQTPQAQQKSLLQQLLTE

What is called inhibition is the drop in the measured response relative to a control, in per cent. On to `COc1ccc(-n2c(NNC(C)=O)nc3sc4c(c3c2=O)CCCC4)cc1`, for which the results for the inhibition in test [1] and in test [2] were 23.4% and 31.6% (active), respectively.
For `COc1ccccc1NC(=O)CN(c1ccccc1)S(=O)(=O)c1ccccc1` the same measures were -16.7% and -7.82%.
For `O=C(Nc1ccccc1)N1CCCN(c2ccc(C(F)(F)F)cn2)CC1` the same measures were -0.62% and -2.54%.
For `O=c1ccc2c(ccc3ncccc32)o1` the same measures were 18.8% and 8.67%.
Consider `C[C@H]1CN([C@@H](C)CO)C(=O)CCCn2nncc2CO[C@H]1CN(C)C(=O)C1CCCCC1`, for which the inhibition in test [1] was -19.8%; in test [2], -11.3%.
For `CCCCCCCCNc1ncnc2[nH]ncc12` the same measures were -9.61% and 19.6%.
For `Cc1c(C(=O)NN)nn(-c2ccc(Cl)cc2)c(=O)c1C#N` the same measures were -10.1% and 5.25%.
On to `O=C1C2C3C=CC(C3)C2C(=O)N1CN(Cc1ccccc1)CN1C(=O)C2C3C=CC(C3)C2C1=O` (configuration not stated), for which the inhibition was -20.9% in test [1] and -14.3% in test [2].
In the same order, the values of `CCN(CC)CCNC(=O)c1ccc(NC(=O)C2CCN(c3ncnc4sc(C)c(C)c34)CC2)cc1` are 24.3% and 17.3%.
For `COc1ccc(NC(=O)/C(C#N)=C\c2cc(C)n(-c3ccc4c(c3)OCO4)c2C)cc1` the same measures were -34.8% and 30.7% (active).
For `COc1ccc2c(c1)c(C(=O)CN1CCN(Cc3ccccc3)CC1)c(C)n2C` the same measures were -13.6% and -0.22%.
In the case of `COc1ccccc1-n1nnnc1SC(C)C(=O)NC1CCCC1` (configuration not stated), the inhibition was -17.1% in test [1] and -10.9% in test [2].
Take `O=C(NCc1ccco1)c1cccc(NC(=O)c2ccco2)c1`: the inhibition in test [1] was 28.5%; in test [2] it was 50% (active).
In the same order, the values of `Cc1sc(NC(=O)c2ccco2)c(C(c2cccnc2)N2CCC(C)CC2)c1C` (configuration not stated) are -5.49% and 26.1% (active).
For `CS(=O)(=O)Nc1cccc(NC(=O)C2Cc3c(-c4ccco4)ccnc3O2)c1` (configuration not stated) the same measures were 22.6% and 14.9%.
For `Cc1cc(C)nc(/N=C(\N)Nc2ccc(CC(=O)OC(C)C)cc2)n1` the same measures were -11.9% and 16.6%.
Take `c1ccc(Cc2nnc3sc(-c4ccncc4)nn23)cc1`: the inhibition in test [1] is 5.92%; in test [2], -1.52%.
Turning to `COc1ccc2c(C#N)c3ccccn3c2c1`, the inhibition in test [1] is 37.4%; in test [2], 7.81%.
In the same order, the values of `COc1ccc(-n2c(SC(C)C(=O)Nc3ncc(Cl)cc3Cl)nc3ccccc32)cc1` (configuration not stated) are 35.4% and 79.4% (active).
In the same order, the values of `CCOc1cccc(/C=N/NC(=O)c2cc(C3CC3)[nH]n2)c1O` are 21.5% and 21.7%.
In the same order, the values of `COc1ccc(Nc2nc(-c3cccs3)nc3ccccc23)cc1S(=O)(=O)N1CCOCC1` are -30.8% and -9.26%.
Regarding `CC(=O)c1c(C)[nH]c(C(=O)COc2ccc3ccc(=O)oc3c2)c1C`, the inhibition in test [1] was -13.5%; in test [2] it was 4.04%.
For `O=C1CSc2ccc(S(=O)(=O)NCc3ccccc3)cc2N1` the same measures were -4.74% and -9.61%.
For `COc1ccc(C)cc1S(=O)(=O)N1CCCC(N2CCN(c3ccccc3)CC2)C1` (configuration not stated) the same measures were 2.59% and 6.89%.
For `Cc1cnccc1NC(=O)c1cccs1` the same measures were -0.39% and 0.67%.
Regarding `CC1CCCCN1c1ncnc2ccccc12` (configuration not stated), the inhibition is 18.5% in test [1] and 17.9% in test [2].
In the same order, the values of `CCCCNC(=O)C1(C)CCCCN1C(=O)c1ccc2c(c1)C(C)(C)CCC2(C)C` (configuration not stated) are 7.49% and 10.7%.
In the same order, the values of `Cn1c2ccccc2c(=O)c2ccc(C#CC3(O)CCCCC3)cc21` are -132% and -43.1%.
On to `COc1ccc(CNc2nc(C)cc(C)c2C#N)cc1`, for which the inhibition in test [1] was -9.61%; in test [2], -3.68%.
For `CC(C)C[C@H](NC(=O)c1nc[nH]c1C(=O)N1CCN(C(=O)OC(C)(C)C)CC1)C(=O)OC(C)(C)C` the same measures were 21.8% and 78.9% (active).
In the same order, the values of `O=C(NC(=S)NCC1CCCO1)c1ccccc1[N+](=O)[O-]` (configuration not stated) are -12.7% and -12%.
For `CCOC(=O)C1=C[C@@H](CC)N(S(=O)(=O)c2ccc([N+](=O)[O-])cc2)[C@H]1c1ccccc1` the same measures were -2.32% and -3.27%.
As to `CCN(CC(=O)Nc1c(F)cccc1F)C(=O)/C=C/c1ccc(S(=O)(=O)N2CCCCCC2)cc1`, the inhibition in test [1] is -10.1%; in test [2], 6.23%.
For `COc1ccc(Cl)cc1NC(=O)Nc1ccccc1C(N)=O` the same measures were 9.1% and 17.7%.
In the case of `O=C1c2cccc(OCc3ccc(F)cc3)c2CCN1Cc1ccc(F)cc1`, the inhibition in test [1] was 21.3%; in test [2], 33.4% (active).
For `CC(=NCc1cccc(Cl)c1)c1nc(-c2ccco2)oc1O` the same measures were 4.53% and 45% (active).
For `O=C(c1ccccc1)N1CCN(Cc2ccc3c(c2)OCO3)CC1` the same measures were 0.9% and 3.86%.
Take `CCN1CCS/C1=C/C=C/C1=[N+](CC)CCS1`: the figures for the inhibition in test [1] and in test [2] were -22.7% and 47% (active), respectively.
In the same order, the values of `O=C(Nc1ccncc1)c1ccccc1[N+](=O)[O-]` are 33.6% and 19%.
For `CN1CCN(C(=O)CCN2C(=O)/C(=C/c3cccc(Br)c3)SC2=S)CC1` the same measures were 10.7% and 16.9%.
In the same order, the values of `O=c1c2ccccc2oc2ccc(C#CC3(O)CCCCC3)cc12` are -38.7% and -23.9%.
Regarding `c1ccc2c(c1)ccc1ncccc12`, the inhibition is 1.02% in test [1] and 6.62% in test [2].
For `Cc1noc(C)c1COC(=O)CCN1c2ccccc2Sc2ccccc21` the same measures were 0.23% and -13.4%.
For `Cn1c(/C=N/NC(=O)c2ccccc2Br)nc2ccccc21` the same measures were 4.29% and 15.7%.
For `CCOc1ccc(CCNC(=O)COC(=O)c2cc(OC)c(OC)cc2[N+](=O)[O-])cc1OCC` the same measures were -11.8% and -2.67%.
Turning to `S=C(NC1CCCCC1)N1CCOCCOCCN(C(=S)NC2CCCCC2)CCOCCOCC1`, the figures for the inhibition in test [1] and in test [2] were 7.13% and 7.75%, respectively.
Take `COc1cc(C(=O)Nc2cccc(-c3cn4cccnc4n3)c2)cc(OC)c1OC`: the values for the inhibition in test [1] and in test [2] were -27.4% and -27.3%, respectively.
For `O=c1[nH]nnc2c1ncn2C1OC(CO)C(O)C1O` (configuration not stated) the same measures were 0.97% and 17.6%.
For `CCOc1cccc(C(=O)Nc2nc(-c3ccc(S(=O)(=O)N4CCOCC4)cc3)cs2)c1` the same measures were -29.3% and -6.23%.
In the same order, the values of `N#CCCN(C(=O)COC(=O)c1ccc2c(=O)n3c(nc2c1)CCC3)c1ccc(F)cc1` are -14.7% and 2.54%.
As for `Cc1nn(-c2ccccc2)c(N2CCCC2)c1/C=N/NC(=O)c1cc(-c2cccnc2)nc2ccccc12`, the inhibition in test [1] is -42.9%; in test [2], -7.83%.
Consider `COC(=O)C(=N/Nc1ccccc1C(=O)OC)/C(C)=N/O`, for which the results for the inhibition in test [1] and in test [2] were -2.93% and -4.44%, respectively.
In the same order, the values of `O=C(O)c1ccccc1-c1c2cc(I)c(=O)c(I)c-2oc2c(I)c(O)c(I)cc12` are 18.7% and 15.7%.
In the same order, the values of `Cc1cc(C)c(CN2CCN(C(=O)Cn3cnc4c(OCc5ccccc5)ncnc43)CC2)c(C)c1` are 4.65% and 38.5% (active).
In the same order, the values of `CCN1CCN(c2ccc(S(=O)(=O)N3CCCCC3)cc2NC(=O)c2cccc(Cl)c2)CC1` are -2.97% and -2.54%.
For the molecule `Cc1ccccc1N(C(=O)c1csnn1)C(C(=O)NC1CCCCC1)c1ccncc1` (configuration not stated), the inhibition is -16% in test [1] and -5.53% in test [2].
